Screening results as filed in PubChem BioAssay.
TGFb SMAD3 inh: TGF-b pathway inhibition | HepG2 CAGA-GFP TGF-b/SMAD3 reporter, GFP fluorescence, 18 h; TGF-beta stimulated, 500 pg/mL final | Potency, µM (highest dose often 46.1 µM), without a hit: at the top dose activity, negative = inhibition, usual class: inhibitors | 1.2% of 410,000 active | AID 588855; note: potency is the fitted concentration of half-maximal effect; % is set by controls: 0 for no effect and ±100 for the full control effect; nearly all actives have a fitted effect of over 65% in size
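Smad-responsive CAGA-GFP expression was quantified in HEPG2 cells exposed to compounds and 500 pg/mL final TGF-beta for 18 h at 37 degrees C; unstimulated wells defined full inhibition.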
DT40 TDP1 CPT: growth inhibition of DT40 Tdp1-/-;hTDP1 cells with camptothecin (screen for TDP1 inhibitors) | chicken DT40 Tdp1-/-;hTDP1 cells + 20 nM CPT, ATP luminescence, 48 h | Potency, µM (doses to about 46.2 µM), for the others: at the top dose activity change, negative = growth inhibition, actives largely listed as inhibitors | 12% of 420,000 active | AID 686979; note: potency is the fitted concentration of half-maximal effect; % is set by controls: 0 for no effect and ±100 for the full control effect; nearly all actives have a fitted effect of over 55% in size
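Chicken DT40 Tdp1-/- cells complemented with human TDP1, 400 cells/well, exposed to compounds plus 20 nM camptothecin for at least 48 h at 37 C; viability read as ATP content by CellTiter-Glo luminescence.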
TDP1 inh: inhibitors of human tyrosyl-DNA phosphodiesterase TDP1; Potency, µM (top dose mostly 130 µM), for the others: top-dose activity change, negative = inhibition, most hits filed as inhibitors; 0.28% of 350,000 active; recombinant TDP1, AlphaScreen DNA substrate cleavage; AID 485290; note: potency is the fitted concentration of half-maximal effect; % is set by controls: 0 for no effect and ±100 for the full control effect; nearly all actives have a fitted effect of over 40% in size
Target sequence (Q9NUW8 whole entry, looked up): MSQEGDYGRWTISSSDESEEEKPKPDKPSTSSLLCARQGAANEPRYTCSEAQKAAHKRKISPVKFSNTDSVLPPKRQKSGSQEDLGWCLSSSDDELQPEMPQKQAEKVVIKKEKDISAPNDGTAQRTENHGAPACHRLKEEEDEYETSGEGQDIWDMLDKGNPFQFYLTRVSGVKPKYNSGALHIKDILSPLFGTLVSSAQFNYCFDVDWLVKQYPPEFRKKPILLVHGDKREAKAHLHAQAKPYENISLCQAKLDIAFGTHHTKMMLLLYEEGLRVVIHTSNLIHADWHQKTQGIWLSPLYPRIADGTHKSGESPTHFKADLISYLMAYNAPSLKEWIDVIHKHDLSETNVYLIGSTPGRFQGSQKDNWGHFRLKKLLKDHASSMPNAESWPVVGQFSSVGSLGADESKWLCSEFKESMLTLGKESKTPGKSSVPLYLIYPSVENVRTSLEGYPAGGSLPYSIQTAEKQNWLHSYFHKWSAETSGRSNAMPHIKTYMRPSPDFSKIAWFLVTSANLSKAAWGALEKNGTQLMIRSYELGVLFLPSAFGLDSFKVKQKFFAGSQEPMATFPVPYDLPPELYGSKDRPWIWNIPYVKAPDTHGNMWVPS
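AlphaScreen read-out: signal falls as enzyme removes the 3' tyrosine-FITC from a 5'-biotinylated DNA oligo (15 nM, 5 min, RT). Enzyme was E. coli-made recombinant Tdp1 at 1 nM, exposed to compound for 15 min beforehand; beads 10 ug/ml, 10 min.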
DT40 TDP1 no CPT: qHTS for Inhibitors of human tyrosyl-DNA phosphodiesterase 1 (TDP1): qHTS in cells in absence of CPT | 15% of 420,000 active | DT40 Tdp1-/- hTDP1 cells, no CPT, ATP luminescence, 48 h | Potency, µM (highest dose often 46.2 µM), for the others: at the highest dose activity change, negative = growth inhibition, usual class: inhibitors | AID 686978, 2013; note: potency is the fitted concentration of half-maximal effect; % is set by controls: 0 for no effect and ±100 for the full control effect; nearly all actives have a fitted effect of over 55% in size
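Cells were dispensed at 400 per well, compounds added by pin tool, plates incubated ≥48 hr at 37 °C, then CellTiter-Glo added for 30 min at room temperature before luminescence reading. Line: DT40 Tdp1-/- complemented with hTDP1; camptothecin omitted.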
IL1B secr inh: blocks inflammasome-driven IL-1 beta release | THP-1 LPS/ATP IL-1B secretion, AlphaLISA, 16 h; active compounds read low | activity change, % at 57.5 µM | 4.7% of 360,000 active; in the data active = activity change below about -50%; inconclusive = mostly about -30% to -49%; note: % is set by controls: 0 for no effect and ±100 for the full control effect
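THP-1 cells pretreated 1 hr with compounds (up to 57.5 uM final), then stimulated with LPS (250 ng/mL final) plus ATP (1.25 mM final); secreted IL-1B measured by AlphaLISA after 16 hr, decreased signal indicating inhibition.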
HepG2 tox: HepG2 cytotoxicity, counter-screen for TGF-b inhibitors; Potency, µM (top dose mostly 46.1 µM), for the others: at the top dose activity change, negative = cytotoxicity, actives largely listed as cytotoxic; HepG2 CAGA-GFP viability, ATP luminescence, 18 h; 0.76% of 410,000 active; note: potency is the fitted concentration of half-maximal effect
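CellTiter-Glo luminescence gave cytotoxicity after 18 hours at 37 degrees C. The cells were HepG2 CAGA-GFP in 1% FBS DMEM, stimulated with 500 pg/mL TGF-beta after compound addition. %Activity was normalised to no-cell wells (complete cell-killing) and DMSO (no toxicity), and curves were fitted and classified.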
Active calls of the source: *; i = inactive; ? = inconclusive; nt = no result given; [ ] = dose if it differs, or a comment. Sampled rows, rich in hits. Any-hit rate of the full collection: about 19%. Unless noted, calls come from the whole dose curve; as a rule, active = well fitted curve in the direction sought with a large enough effect; inconclusive = small, poorly fitted or top-dose-only effect, or another doubt; inactive = no such curve, though single readings can be large; an effect the other way counts as inactive or inconclusive.

SMILES	TGFb SMAD3 inh	DT40 TDP1 CPT	TDP1 inh	DT40 TDP1 no CPT	IL1B secr inh	HepG2 tox
O=c1c(CCc2ccccc2)nc2cnc(N3CCOCC3)nc2n1CCc1ccccc1	nt	3.5%	nt	27.0%	nt	nt
CCOC(=O)C1CN(S(=O)(=O)c2ccc(C)cc2)c2cc(S(=O)(=O)CC)ccc2O1 (centres undefined)	8.2%	-3.2%	-2.9%	-2.5%	9.4	-16.9%
Cc1cc(NC(=O)COC(=O)C2CC(=O)N(c3cccc(C)c3C)C2)no1 (centres undefined)	4.7%	-5.5%	0.0%	2.2%	-2.7	10.8%
COc1ccc(CN2C(=O)C(CC(=O)NCc3cccc4ccccc34)CC(C(=O)N(C(C)C)C(C)C)=C2C)cc1 (centres undefined)	?	?	nt	?	-69.8*	-65.7%
Cc1ccc(-n2ncc3c2CCCC3NC(=O)CCc2c(C)noc2C)cc1C (centres undefined)	-20.8%	-63.2%	1.5%[56.1 µM]	-67.7%	28.9	-16.8%
COC(=O)N1CCC[C@@]2(CCN(c3ccncc3)C2)C1	nt	-21.9%	nt	-21.0%	nt	nt
CCOC(=O)c1sc(-c2ccc(F)cc2)cc1NC(=O)Nc1ccccc1OC	7.5%	16.4µM*	0.0%	?	i	0.9%
CC(Sc1nnc2c(n1)[nH]c1ccccc12)C(=O)N(C)C1CCCCC1 (centres undefined)	?	25.9µM*	10.3%	20.6µM*	-55.9*	-33.3%
Cc1ccc(CNC(=O)CSCc2ccccc2)cc1	14.2%	3.7%	-3.6%	-3.6%	4.4	23.2%
Cc1ccc(-n2c(C)cc(/C=N/NC(=O)CN(c3ccc(C)cc3C)S(C)(=O)=O)c2C)cc1	-5.7%	?	11.0%	20.6µM*	?	-26.2%
COc1cccc(CNC(=O)C2CCN(C(=O)N3CCOc4ccc(Cl)cc43)CC2)c1OC	-28.6%	?	10.4%	20.6µM*	nt	-23.3%
CN(c1ccccc1)S(=O)(=O)c1ccc(NC(=O)C2CC2)cc1	-10.8%	0.4%	3.4%[56.1 µM]	-16.4%	0.6	-25.0%
Cc1nc(NCc2ccccc2)c2nc(-c3ccccc3)n(CCCN3CCCCC3C)c2n1 (centres undefined)	nt	nt	6.3%	nt	nt	nt
CC(C)(C)c1ccccc1NC(=O)Nc1nc(C(N)Cc2ccc(F)cc2)cs1 (centres undefined)	?	?	nt	20.6µM*	-53.3*	-107.1%
Cc1cccc(Cn2cnc3c(cnn3C(C)(C)C)c2=O)c1F	-1.7%	nt	nt	nt	nt	-21.9%
Cc1ccc(C)c(N2CCN(S(=O)(=O)c3cc4c(cc3C)NC(=O)CO4)CC2)c1	-10.8%	?	nt	?	-0.3	1.4%
Cc1n[nH]c(C)c1S(=O)(=O)N(CC(=O)NCc1ccccc1Cl)c1ccc(C(C)C)cc1	?	?	4.7%	16.4µM*	nt	-76.1%
Cc1oc2ncn(CC(C)C)c(=O)c2c1C(=O)NC(C)c1ccccc1 (centres undefined)	11.9%	20.6µM*	5.3%	20.6µM*	nt	-5.5%
O=C(Nc1ccccc1C(=O)N1CCCCC1)c1nsc2ccccc12	?	?	-2.7%	?	nt	-25.8%
CCCC(=O)Nc1nc2ccc(S(=O)(=O)N3CCCCC3)cc2s1	-32.6%	1.3µM*	2.6%	1.3µM*	29.8	-8.3%
O=C(COc1ccccc1F)OCC(=O)c1ccc([N+](=O)[O-])cc1	0.0%	?	0.7%	-25.6%	?	1.0%
Cc1ccc(C(=O)NC(=S)Nc2ccc(-c3ccc(CO)o3)cc2)cc1	-2.4%	?	0.0%	10.3µM*	-0.4	-17.8%
O=C(c1cc(C(F)(F)F)cc(C(F)(F)F)c1)N1CCC2(CCCN(c3ccccc3)C2)CC1	nt	3.9%	nt	-15.1%	nt	nt
Cc1ccc(NC(=O)CC(=O)Nc2ccc(C)c(C)c2)cc1C	-3.0%	22.7%	11.7%	-15.5%	-4.2	-2.0%
CCOC(=O)c1ccccc1NC(=O)c1cn(CC(C)C)c(=O)c2cc(OC)c(OC)cc12	-0.4%	-2.3%	-2.9%	?	nt	5.9%
SMILES	TGFb SMAD3 inh	DT40 TDP1 CPT	TDP1 inh	DT40 TDP1 no CPT	IL1B secr inh	HepG2 tox
COc1ccc(C(C)(O)c2nc(-c3cccc(C#N)c3)cs2)cc1 (centres undefined)	-1.4%	13µM*	nt	20.6µM*	9.1	-11.0%
Cc1ccc2nc3c(cc(C(=O)NCc4ccccc4)c(=N)n3CCCn3ccnc3)c(=O)n2c1	10.9%	?	nt	?	?	-5.1%
NC(=O)c1ccccc1OCC(=O)N1CCCc2ccccc21	14.5%	?	0.5%	?	48.4	-5.2%
CC(C)CNS(=O)(=O)c1cc(C(=O)N2CCOCC2)c(Cl)cc1Cl	5.4%	-3.3%	3.6%	-12.2%	2.2	1.3%
Cc1cc(N(C)C)cc(C)c1/C=C/c1cc[n+](C)c2ccccc12	8.91µM*	0.562µM*	nt	0.562µM*	nt	-25.2%
CC(=O)N1CCN(S(=O)(=O)c2cccc(C(=O)N3CCN(S(=O)(=O)c4c(C)c(C)cc(C)c4C)CC3)c2)CC1	-22.2%	?	nt	20.6µM*	-14.8	-35.4%
COc1ccc(C)cc1-n1nnnc1SCn1nnc2ccccc2c1=O	?	16.4µM*	2.0%	16.4µM*	-13.8	-22.0%
CCOC(=O)c1cc(C#N)c(N2CCCNCC2)nc1C(F)(F)F	5.7%	-15.0%	nt	?	-13.3	2.8%
COc1ccc(CC(=O)NC(c2ccccc2)c2ccc(C)cc2)c(OC)c1 (centres undefined)	-27.6%	?	nt	18.4µM*	-13.3	-12.5%
CN(C)CCNc1c2c(nc3ccccc13)CCC2	-21.8%	?	nt	18.4µM*	-25.3	-30.2%
CC(C)CCNC(=O)c1cnn2c(C(F)(F)F)cc(-c3ccco3)nc12	-20.9%	11.2µM*	-11.2%	31.6µM*	-1.9	0.0%
NC(=S)NNc1cc(Cl)cc(Cl)c1	-4.9%	13µM*	5.9%	?	-3.3	0.7%
